How the values were obtained:
Assay in all cases: PBM binding z-score (relative to random genomic background probes); higher = stronger binding; sequences stand for … in GC…GCGATTGACAGCGTAGAATGAAGG
[1] = tested on: FXR:RXRa (NR concentration 270 nM, RXRa partner concentration 90 nM)
Procedure, shortened: (§1)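 Custom Agilent 4×180K protein-binding microarrays carried double-stranded probes. Their 34-nt variable regions held direct-repeat seeds, single-nucleotide variants, half-site ablations and random human genomic background sequences. Arrays were incubated 1 h with ligand-free nuclear receptor dimers in PBS pH 7.4, 2% milk, 0.02% Triton X-100, 1 mM DTT, 0.2 mg/mL BSA and 0.4 mg/ml salmon testes DNA. Antibodies against each partner (one per run) detected binding, and scanned fluorescence was regression-normalized. Binding z-scores use random background probes as reference.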

[2] = tested on: LXRa:RXRa (NR concentration 270 nM, RXRa partner concentration 90 nM)
Procedure, shortened: as §1

[3] = tested on: LXRa homodimer (NR concentration 270 nM)
Procedure, shortened: as §1

[4] = tested on: LXRb:RXRa (NR concentration 270 nM, RXRa partner concentration 90 nM)
Procedure, shortened: as §1

[5] = tested on: LXRb homodimer (NR concentration 270 nM)
Procedure, shortened: as §1

[6] = tested on: PPARa:RXRa (NR concentration 270 nM, RXRa partner concentration 90 nM)
Procedure, shortened: as §1

[7] = tested on: PPARg:RXRa (NR concentration 180 nM, RXRa partner concentration 90 nM)
Procedure, shortened: as §1

[8] = tested on: PPARg:RXRa 270nM:90nM, anti-RXR (NR concentration 270 nM, RXRa partner concentration 90 nM)
Procedure, shortened: as §1

[9] = tested on: PPARg:RXRa 30nM:10nM, anti-RXR (NR concentration 30 nM, RXRa partner concentration 10 nM)
Procedure, shortened: as §1

[10] = tested on: PPARg:RXRa 90nM:30nM, anti-RXR (NR concentration 90 nM, RXRa partner concentration 30 nM)
Procedure, shortened: as §1

[11] = tested on: PPARg:RXRa DBDmut IVT, anti-RXR (DBD mutation: RXRa K156A/R161A, NR concentration 270 nM, RXRa partner concentration 90 nM)
Procedure, shortened: as §1

[12] = tested on: PPARg:RXRa IVT, anti-PPARg (NR concentration 270 nM, RXRa partner concentration 90 nM)
Procedure, shortened: as §1

[13] = tested on: PPARg DBDmut:RXRa IVT, anti-PPARg (DBD mutation: PPARg1 K132A/R137A, NR concentration 270 nM, RXRa partner concentration 90 nM)
Procedure, shortened: as §1

[14] = tested on: PPARg DBDmut IVT, anti-PPARg (DBD mutation: PPARg1 K132A/R137A, NR concentration 270 nM)
Procedure, shortened: as §1

[15] = tested on: PPARg homodimer (NR concentration 180 nM)
Procedure, shortened: as §1

[16] = tested on: PXR:RXRa (NR concentration 270 nM, RXRa partner concentration 90 nM)
Procedure, shortened: as §1

[17] = tested on: PXR homodimer (NR concentration 270 nM)
Procedure, shortened: as §1

[18] = tested on: RARa:RXR (NR concentration 270 nM, RXRa partner concentration 90 nM)
Procedure, shortened: as §1

[19] = tested on: RARa homodimer (NR concentration 270 nM)
Procedure, shortened: as §1

[20] = tested on: RARb:RXRa (NR concentration 270 nM, RXRa partner concentration 90 nM)
Procedure, shortened: as §1

| Sequence | PBM binding z-score [1] | PBM binding z-score [2] | PBM binding z-score [3] | PBM binding z-score [4] | PBM binding z-score [5] | PBM binding z-score [6] | PBM binding z-score [7] | PBM binding z-score [8] | PBM binding z-score [9] | PBM binding z-score [10] | PBM binding z-score [11] | PBM binding z-score [12] | PBM binding z-score [13] | PBM binding z-score [14] | PBM binding z-score [15] | PBM binding z-score [16] | PBM binding z-score [17] | PBM binding z-score [18] | PBM binding z-score [19] | PBM binding z-score [20] |
| --- | --- | --- | --- | --- | --- | --- | --- | --- | --- | --- | --- | --- | --- | --- | --- | --- | --- | --- | --- | --- |
| ATCGAAAAGTCGAAGGTGAGTATACCCACCCGAA | 0.0437 | -0.18 | -0.293 | -0.264 | -0.243 | 0.35 | 0.704 | 0.332 | 0.126 | 0.251 | -0.679 | 0.2 | 0.0254 | 0.527 | 0.0253 | -0.258 | -0.0858 | 0.357 | 0.291 | 0.417 |
| TGAATGACGTTAAAGATCAGGGAACGTGGCGTCG | -0.238 | -0.18 | -0.178 | -0.538 | 0.178 | -0.0143 | 0.989 | 1.26 | 0.931 | 1.28 | -1.13 | 0.0329 | 0.97 | 0.284 | -0.272 | -0.444 | -0.0558 | -0.209 | 0.184 | -0.171 |
| CGTCAAAGTTCAAGGCAACGTAACAGAAAGCAGC | 5.83 | 5.32 | 2.35 | 2.97 | 0.47 | 4.47 | 3.88 | 4.87 | 1.54 | 3.53 | 0.106 | 1.35 | -0.0637 | 0.203 | 2.24 | 3.56 | 1.41 | 2.87 | 0.477 | 4.98 |
| CAAACTAGGTCAAGAGGTCAAACTCCGCTTCCCG | 7.36 | 6.74 | 6.8 | 5.98 | 2.74 | 6.77 | 10.1 | 8.55 | 7.7 | 9.09 | 8.21 | 8.74 | 4.72 | 2.13 | 6.57 | 6.37 | 4.12 | 8.15 | 2.88 | 5.41 |
| CGTCAAAGTTCAAGCTAACGTAACAGAAAGCAGC | 7.1 | 6.1 | 3.7 | 3.81 | 1.32 | 4.93 | 4.58 | 5.18 | 2.29 | 4.32 | 0.497 | 1.77 | 1.34 | 1.15 | 3.13 | 4.47 | 2.52 | 3.3 | 2.21 | 5.24 |
| ATCGAAACGTCGACGAGGTGAGTATACACCGTTT | -0.264 | -0.5 | -0.605 | -0.525 | -0.00441 | -0.269 | 0.855 | -0.111 | -0.111 | -0.157 | -0.306 | 0.572 | 0.364 | 1.43 | -0.489 | -0.346 | -0.33 | -0.0607 | 0.109 | -0.0586 |
| AGTCAAAGTTCAGGACGAGGTACCGTAAAGCACG | 3.73 | 3.6 | 1.07 | 1.66 | 0.243 | 3.21 | 4.19 | 4.86 | 1.63 | 3.51 | -0.264 | 0.999 | -0.0468 | -0.427 | 0.643 | 2.17 | 0.824 | 2.02 | 0.582 | 4.34 |
| ATATGTGGGTTATCGGGTCATTCAGTTTGCGCAT | 3.03 | 2.75 | 1.74 | 3.53 | 1.8 | 4.86 | 6.89 | 5.78 | 3.08 | 5.43 | 7.02 | 7.14 | 3.15 | 3.66 | 3.07 | 3.93 | 7.1 | 3.81 | 2.31 | 2.42 |
| ATCGTAAGGTCGTGAGGTGAGTATACAGAAAGGC | 3.26 | 2.69 | -0.00472 | 2.14 | 0.775 | 3.87 | 1.99 | 2.39 | 0.777 | 1.55 | 0.0684 | 1.65 | 1.19 | 1.05 | 1.4 | 2.22 | 0.545 | 3.29 | 0.99 | 3.11 |
| CAAACTAGGTCACAGAGGGCAAAGTCCGTGCGTA | 5.08 | 4.6 | 2.26 | 3.61 | 0.517 | 5.45 | 8.81 | 7.31 | 5.42 | 7.28 | 8.48 | 8.83 | 5.61 | 4.71 | 1.95 | 4.26 | 4.07 | 3.86 | 0.666 | 4.54 |
| ATCGAAAGGTCGACGAGGTGAGTATGCACCGTTT | 4.61 | 3.13 | -0.377 | 2.5 | 0.258 | 4.53 | 2.51 | 3.05 | 0.831 | 1.92 | 0.283 | 1.96 | 0.899 | 0.519 | 1.67 | 2.99 | 0.682 | 3.5 | 0.243 | 3.99 |
| CAAAGTAGGTCAAGAGGTCAAAGTCCGCTTCCCG | 7.25 | 6.52 | 6.36 | 5.69 | 2.34 | 6.74 | 10.3 | 8.87 | 7.55 | 9.17 | 8.4 | 8.84 | 1.65 | 1.18 | 5.39 | 6.22 | 3.31 | 7.83 | 2.53 | 5.55 |
| CCTGGCAGGCCAGGGTCACTCAAGCATTTCGCTT | 2.34 | 2.07 | -0.539 | 2.18 | -1.2 | 3.35 | 0.292 | 1.27 | -0.621 | 0.206 | -0.558 | 0.531 | -1.01 | -1.58 | 0.712 | 3.01 | -0.393 | 3.1 | -0.89 | 2.91 |
| CCTAGTTGGTCAGGAGGCCACACACCGGATATGA | 0.457 | 0.364 | 0.335 | 0.191 | 0.0739 | 0.181 | 0.848 | 0.732 | 0.118 | 0.128 | 0.654 | 1.37 | 0.117 | -0.424 | 0.805 | -0.041 | 0.627 | -0.174 | 0.55 | 1.23 |
| CCTACTGGGCCATTCAGAGGTTATTGATCATATG | 0.119 | 0.693 | 0.815 | 0.664 | -0.334 | 1.55 | 0.601 | 1.23 | 0.0553 | 0.458 | 4.41 | 3.71 | 0.418 | 0.252 | 0.658 | 0.724 | 0.159 | 0.877 | 0.171 | 0.712 |

Reference: the supplement of paper PMC6555819
